Source: PubChem BioAssay
KB-3-1 tox = kills parental KB-3-1 adenocarcinoma cells. 400,000 tested, 1.4% active. Potency, µM (doses to about 46.1 µM), most hits filed as cytotoxic. KB-3-1 viability, CellTiter-Glo ATP luminescence, 72 h. AID 1347075; also: % is scaled to controls: 0 for no effect and ±100 for the full control effect; nearly all actives have a fitted effect of over 60% in size
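Using CellTiter-Glo luminescence, growth of non-resistant KB-3-1 adenocarcinoma cells is assessed 72 h after pin-tool compound addition at 37 °C. Normalized responses across the concentration series yield fitted curves.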
RORg inh = blocks mouse ROR gamma transcriptional activity; P51450; Drosophila S2 Gal4-RORgamma UAS-luciferase reporter, 20 h; Potency, µM (titrated, usually from 53.6 µM), inactives show top-dose activity change, negative = inhibition, most hits filed as inhibitors; 310,000 tested, 5.4% active; also: % is scaled to controls: 0 for no effect and ±100 for the full control effect; nearly all actives have a fitted effect of over 60% in size
Target sequence (P51450 whole entry, looked up, the tested form may be a part): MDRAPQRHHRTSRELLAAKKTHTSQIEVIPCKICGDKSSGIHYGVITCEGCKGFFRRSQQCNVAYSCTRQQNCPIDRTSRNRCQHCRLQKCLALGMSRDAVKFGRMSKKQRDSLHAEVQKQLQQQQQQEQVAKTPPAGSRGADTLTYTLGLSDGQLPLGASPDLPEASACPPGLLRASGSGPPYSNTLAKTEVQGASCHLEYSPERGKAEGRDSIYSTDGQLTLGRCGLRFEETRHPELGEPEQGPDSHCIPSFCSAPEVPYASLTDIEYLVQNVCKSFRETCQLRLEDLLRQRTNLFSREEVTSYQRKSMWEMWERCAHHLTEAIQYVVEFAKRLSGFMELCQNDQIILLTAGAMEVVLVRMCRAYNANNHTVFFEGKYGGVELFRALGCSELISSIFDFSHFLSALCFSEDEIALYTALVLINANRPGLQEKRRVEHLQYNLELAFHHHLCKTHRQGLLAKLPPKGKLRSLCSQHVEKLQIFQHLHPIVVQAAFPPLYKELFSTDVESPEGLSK
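Drosophila S2 cells stably expressing Gal4-DBD/mouse RORγ fusion under metallothionein promoter plus UAS-luciferase; compound 1 h, then 700 uM CuSO4 induction for 20 h at ambient temperature; inhibition read as reduced luminescence.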
KB-V1 cytotox = KB-V1 MDR subline cytotoxicity. Potency, µM (doses to about 46.1 µM), hits mostly cytotoxic. KB-V1 MDR cells viability, CellTiter-Glo, 72 h. 400,000 tested, 3.4% active; also: % is scaled to controls: 0 for no effect and ±100 for the full control effect; nearly all actives have a fitted effect of over 60% in size
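KB-V1 cells (P-gp-expressing MDR subline of KB-3-1) in phenol-red-free DMEM with 10% FBS were exposed to library compounds over a concentration series for 72 h at 37 degrees C. Viability read by CellTiter-Glo luminescence; concentration-effect curves fitted after normalization.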
SW480 rerep = induces DNA re-replication in SW480 colon adenocarcinoma cells; SW480 DNA re-replication, Hoechst DNA content imaging, 48 h; Potency, µM (titrated, usually from 46.1 µM), for inactives: at the top dose re-replication activation, usual class: activators; 340,000 tested, 1.8% active; also: % of control where 0% means no effect; nearly all actives have a fitted effect of over 55% in size
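Image-based DNA-content assay: after two days of treatment, nuclei were labelled with the DNA dye Hoechst and imaged, and hits were compounds raising the count of nuclei showing high fluorescence intensity.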
MCF10A rerep = induces DNA re-replication in MCF 10a normal breast cells | Potency, µM (highest dose often 46.1 µM), for inactives: at the top dose activity, positive = re-replication, usual class: activators | MCF 10A DNA re-replication, Hoechst nuclear intensity, 48 h | 350,000 tested, 2.9% active; also: % of control where 0% means no effect; nearly all actives have a fitted effect of over 50% in size
Gal4-VP16 FLuc = counter-screen for ROR gamma inhibitors: Gal4-VP16 reporter. Drosophila S2 Gal4-VP16 UAS-luciferase, luminescence, 20 h. Potency, µM (highest dose often 53.6 µM), for the others: top-dose activity, negative = inhibition, actives largely listed as inhibitors. 310,000 tested, 3.5% active;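 also: Gal4-VP16 expression switched on by copper sulfate through the metallothionein promoter; % is scaled to controls: 0 for no effect and ±100 for the full control effect; nearly all actives have a fitted effect of over 50% in size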
Numbers without * were called inactive; i = inactive; ? = inconclusive; · = not tested or not shown; [ ] = dose if it differs, or a comment. Compounds with a hit are over-represented: about 10% of the library has one in this group of screens. Calls follow the shape of the dose curve; as a rule, active = well fitted curve in the direction sought with a large enough effect; inconclusive = small, poorly fitted or top-dose-only effect, or another doubt; inactive = no such curve, though single readings can be large; an effect the other way counts as inactive or inconclusive. Potency is read from the fitted curve at half-maximal effect.

SMILES	KB-3-1 tox	RORg inh	KB-V1 cytotox	SW480 rerep	MCF10A rerep	Gal4-VP16 FLuc
Cc1onc(-c2ccccc2)c1C(=O)Nc1ccccc1N1CCOCC1	i	-6%	13µM*	2%	-1%	2%
Cc1ccc(CNc2ncnc3ccc(-c4ccc(CO)o4)cc23)o1	i	·	i	·	·	·
Cc1ccc2c(c1)S(=O)(=O)N(C)C(c1ccccc1)=C2	i	·	i	-3%	?	·
CC(=O)c1ccc(NS(=O)(=O)c2cccc3cccnc23)cc1	i	·	i	·	·	·
COc1ccc(C2=NN(C(=O)/C=C/c3ccccc3)C(c3ccccc3)C2)c(OC(C)=O)c1 (configuration not stated)	?	-1%	2.9µM*	3%	?	-7%
NC(c1csc(Nc2ncccn2)n1)c1ccccc1Cl (configuration not stated)	i	·	i	·	·	·
CCOC(=O)c1ccccc1NC(=O)c1cc2ccccc2o1	i	5%	i	1%	2%	-7%
CCc1ccc(/C=N/NC(=O)c2cc(C3CC3)nc3ccccc23)s1	5.2µM*	1.3µM*	5.2µM*	18µM*	7.3µM*	1.8µM*
Cc1ccc(C(=O)NC(=S)N2CCN(C)CC2)cc1	i	0%	i	-8%	-8%	7.1µM*
CCOC(=O)c1ccc(NC(=O)CC2Sc3ncnn3C2=O)cc1 (configuration not stated)	i	?	i	-1%	?	22µM*
O=C1C2C(C(=O)N1/N=C/c1ccc([N+](=O)[O-])o1)C1C=CC2C12CC2 (configuration not stated)	i	?	i	?	16µM*	20µM*
CCCC1Cc2c(sc(NC(=S)NC(=O)c3ccccc3)c2C#N)CO1 (configuration not stated)	·	4.5µM*	·	·	·	?
CCNC(=S)N/N=C/c1cc(Br)cc(Br)c1OC	i	1.1µM*	i	?	-5%	2.5µM*
Cc1nc2nc(NCc3ccc(Br)cc3)[nH]n2c(=O)c1Cc1ccccc1	i	·	i	·	·	·
Nc1nn(S(=O)(=O)c2ccccc2)cc1-c1cccc([N+](=O)[O-])c1	i	21%	?	-3%	-3%	3%
O=C(NCC(c1ccc2c(c1)OCO2)N1CCOCC1)c1ccc(F)cc1 (configuration not stated)	i	·	i	·	·	·
CCOc1ccc(C(C)NC(=O)C2CCCC2)cc1 (configuration not stated)	i	-3%	i	-9%	-3%	1%
O=c1cc(-c2ccccc2O)oc2c1ccc1ccccc12	·	7%	·	·	·	-17%
COc1ccc(C2CC(=O)N(Cc3ccc(F)cc3)c3ccccc3S2)cc1OC (configuration not stated)	?	·	16µM*	·	·	·
CCOC(=O)N1CCN(C(=O)c2ccc(CSc3ccc(Cl)cc3)cc2)CC1	i	?	i	0%	0%	?
CCNS(=O)(=O)c1ccc(CCC(=O)Nc2cc(Cl)ccc2Oc2ccccc2)cc1	i	42%	16µM*	3%	5%	-5%
CC(C)(C)c1ccc(/C=N/NC(=S)NCc2ccccc2)cc1	i	0.79µM*	i	1%	5%	1.1µM*
O=C1/C(=C\c2ccccc2)CCc2c1[nH]c1ccccc21	1.3µM*	-21%	?	3.3µM*	?	29%[0.365 µM]
CC1CN(S(=O)(=O)c2cc(C(=O)NCc3ccncc3)ccc2Cl)CC(C)O1 (configuration not stated)	i	·	i	-4%	6%	·
COCCN(C(=O)CCCC(=O)Nc1ccccn1)C(C(=O)NC1CCCCC1)c1ccc(C)cc1 (configuration not stated)	i	3%	i	3%	-1%	-5%
SMILES	KB-3-1 tox	RORg inh	KB-V1 cytotox	SW480 rerep	MCF10A rerep	Gal4-VP16 FLuc
Cc1c(Cl)c(C(=O)Nc2nc3ccccc3n2CCN2CCCCC2)nn1C	·	?	·	·	·	-24%
COc1cccc(C2CC(=O)Nc3c2c(=O)nc2c(C)cccn32)c1 (configuration not stated)	i	·	i	·	·	·
Cc1cc(SCn2nnc3ccccc3c2=O)nc2ccccc12	i	17%[10 µM]	16µM*	0%	25%	-4%
CCOc1ccccc1/C=C/c1onc(C)c1S(=O)(=O)N1CCC(C(=O)NC(C)C)CC1	i	-28%	?	?	15%	-1%
Cc1nnc2n(Cc3ccccc3)c(=O)c3c4c(sc3n12)CN(Cc1ccccc1)CC4	·	-22%[10 µM]	·	·	·	-5%
NC(=NCCc1ccccc1)NC(=O)c1cc(Cl)ccc1O	?	·	?	21µM*	?	·
O=C(N/N=C1/CCCc2ccccc21)c1cc([N+](=O)[O-])cc([N+](=O)[O-])c1	·	11µM*	·	·	·	3%
COCCCNC(=O)c1ccc2c(c1)N=C(C)c1c(C)ccc(C)c1S2	0.016µM*	·	0.052µM*	·	·	·
Cc1ccc(C)c(NC(=S)NNc2ccc(F)cc2F)c1	i	?	i	11%	?	3.2µM*
COc1ccc(-n2nnnc2C(c2ccccc2)N2CCN(C/C=C/c3ccccc3)CC2)cc1 (configuration not stated)	i	·	?	·	·	·
Cc1ccc(-c2cc(C(=O)NC3=NCCS3)c3cc(Br)ccc3n2)o1	·	7.9µM*	·	·	·	14µM*
Nc1c(C(=O)NCc2ccccc2)c2nc3ccccc3nc2n1-c1ccc2c(c1)OCO2	i	29%	i	5%	12%	0%
Cc1ccc2ncnc(NCc3ccco3)c2c1	?	·	i	·	·	·
O=C(Nc1nc2ccccc2[nH]1)c1ccccc1	?	6.3µM*	?	3%	4%	7.9µM*
COc1cc(Br)cc(/C=C/c2ccc3cccc(O)c3n2)c1O	?	2.5µM*	i	34%	16µM*	3.2µM*
CCC(=O)N1CCC(C)(C(=O)NCc2ccc(F)cc2)C1 (configuration not stated)	i	·	i	·	·	·
COc1cccc(CCNC(=O)CCc2nnc(-c3ccc4c(c3)OCO4)o2)c1	?	-16%	i	?	3%	-5%
O=C(c1ccco1)N1CCN(c2nc(C3CC3)nc3c2nnn3Cc2ccccc2Cl)CC1	?	?	?	0%	10%	?
C[C@@H]1[C@H](c2ccccc2)OCCS(=O)(=O)N1Cc1ccc(Cl)cc1	16µM*	·	12µM*	·	·	·
S=C(NCC1CCCO1)Nc1cccc(Cl)c1 (configuration not stated)	i	16µM*	i	0%	1%	20µM*
COc1ccc(S(=O)(=O)Nc2cccc(-c3ccc4nncn4n3)c2)cc1	5.8µM*	·	?	3.5µM*	5.8µM*	·
COC(=O)[C@]12CCCCC=C1N(Cc1ccco1)C(=O)[C@H](CC(=O)NCc1ccccc1)C2	i	·	?	·	·	·
C=CCn1c(C(C)C)nc2ccccc21	i	11µM*	?	-1%	13%	-5%[10 µM]
